{"source": "the supplement of paper PMC7335073", "note": "In all, about 4,100 sequences were measured (“relative CpG methylation activity (normalised to average over all NNNCGNNN flanks)”: median about 0.94, highest 2% from about 1.9 on). The entries come from a sample that favours the highest values as a whole."}
{"biological_target": "DNMT3B catalytic domain (mouse) (UniProt O88509)", "sequence (O88509 558-859)": "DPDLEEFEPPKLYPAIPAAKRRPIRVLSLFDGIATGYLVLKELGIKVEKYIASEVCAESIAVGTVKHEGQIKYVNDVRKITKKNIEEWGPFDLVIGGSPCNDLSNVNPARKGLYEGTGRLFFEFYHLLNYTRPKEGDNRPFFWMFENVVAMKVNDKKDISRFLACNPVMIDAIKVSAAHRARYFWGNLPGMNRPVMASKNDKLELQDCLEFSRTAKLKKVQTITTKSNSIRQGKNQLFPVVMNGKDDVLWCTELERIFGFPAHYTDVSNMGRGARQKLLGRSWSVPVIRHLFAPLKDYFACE", "experiment": "relative CpG methylation activity (normalised to average over all NNNCGNNN flanks) (relative (1 = mean)); higher = more methylation of the central CpG", "conditions": "system: in vitro, murine catalytic domain; CpG state: hemimethylated substrate pool; residues: 558-859", "method": "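Deep enzymology: a pool of dsDNA substrates with a central CpG flanked by 10 random nucleotides on each side was methylated by the murine DNMT3A or DNMT3B catalytic domain (0.8 mM SAM, 37 °C, 60 min). Methylation was then read out by hairpin ligation, bisulfite conversion and NGS. Values are the average methylation of each NNNCGNNN context (±3 flanks; the outer flanks are random and averaged over), normalised to the overall mean, so 1 = average activity.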"}
{"sequence": "TAGCGCCC", "relative CpG methylation activity": 0.741}
{"sequence": "GTACGGTC", "relative CpG methylation activity": 1.87}
{"sequence": "TTTCGGCA", "relative CpG methylation activity": 1.69}
{"sequence": "TTTCGGGT", "relative CpG methylation activity": 2.02}
{"sequence": "GTACGGGA", "relative CpG methylation activity": 1.73}
{"sequence": "ATTCGGCC", "relative CpG methylation activity": 2.04}
{"sequence": "AGTCGGGT", "relative CpG methylation activity": 1.16}
{"sequence": "AAGCGTTT", "relative CpG methylation activity": 0.413}
{"sequence": "TTACGGCG", "relative CpG methylation activity": 2.25}
{"sequence": "GATCGTTG", "relative CpG methylation activity": 0.455}
{"sequence": "AGTCGACA", "relative CpG methylation activity": 1.24}
{"sequence": "CAACGGCA", "relative CpG methylation activity": 1.74}
{"sequence": "GTTCGGAC", "relative CpG methylation activity": 1.37}
{"sequence": "ATTCGAGG", "relative CpG methylation activity": 1.29}
{"sequence": "ACGCGTTC", "relative CpG methylation activity": 0.658}
{"sequence": "GAACGAGA", "relative CpG methylation activity": 1.76}
{"sequence": "AAACGCGG", "relative CpG methylation activity": 1.24}
{"sequence": "CTACGGCT", "relative CpG methylation activity": 2.28}
{"sequence": "CAACGCGA", "relative CpG methylation activity": 0.965}
{"sequence": "TTACGGTG", "relative CpG methylation activity": 1.52}
{"sequence": "CTACGACG", "relative CpG methylation activity": 1.81}
{"sequence": "ATTCGCGC", "relative CpG methylation activity": 0.947}
{"sequence": "GGCCGAGC", "relative CpG methylation activity": 1.53}
{"sequence": "CTACGGAA", "relative CpG methylation activity": 1.68}
{"sequence": "GCTCGGGA", "relative CpG methylation activity": 1.17}
{"sequence": "TTTCGGCT", "relative CpG methylation activity": 2.04}
{"sequence": "CTACGAGA", "relative CpG methylation activity": 1.96}
{"sequence": "ACGCGTAG", "relative CpG methylation activity": 0.632}
{"sequence": "GTACGATT", "relative CpG methylation activity": 1.75}
{"sequence": "ATTCGAGA", "relative CpG methylation activity": 1.83}
{"sequence": "CTACGAAT", "relative CpG methylation activity": 1.56}
{"sequence": "GCACGCTA", "relative CpG methylation activity": 0.861}
{"sequence": "TTCCGGTA", "relative CpG methylation activity": 1.33}
{"sequence": "TTCCGAGA", "relative CpG methylation activity": 1.6}
{"sequence": "ACTCGGCG", "relative CpG methylation activity": 1.6}
{"sequence": "CAACGATA", "relative CpG methylation activity": 1.77}
{"sequence": "CTTCGAGA", "relative CpG methylation activity": 1.95}
{"sequence": "CGGCGCTA", "relative CpG methylation activity": 0.358}
{"sequence": "ACACGGCA", "relative CpG methylation activity": 1.89}
{"sequence": "ATACGATT", "relative CpG methylation activity": 1.74}
{"sequence": "AATCGTTC", "relative CpG methylation activity": 0.607}
{"sequence": "TTACGGTT", "relative CpG methylation activity": 1.85}
{"sequence": "TTCCGAGG", "relative CpG methylation activity": 1.42}
{"sequence": "TATCGCAG", "relative CpG methylation activity": 0.473}
{"sequence": "CCCCGGCA", "relative CpG methylation activity": 1.72}
{"sequence": "CAGCGACC", "relative CpG methylation activity": 0.972}
{"sequence": "TGACGCCT", "relative CpG methylation activity": 1.11}
{"sequence": "TTTCGGGA", "relative CpG methylation activity": 1.79}
{"sequence": "GTTCGGCA", "relative CpG methylation activity": 1.88}
{"sequence": "ACGCGTTG", "relative CpG methylation activity": 0.312}
{"sequence": "CCGCGGTC", "relative CpG methylation activity": 1.43}
{"sequence": "ATACGGCC", "relative CpG methylation activity": 2.01}
{"sequence": "CGTCGTGT", "relative CpG methylation activity": 0.248}
{"sequence": "TAGCGGGG", "relative CpG methylation activity": 0.665}
{"sequence": "GTACGACT", "relative CpG methylation activity": 1.46}
{"sequence": "GCACGGCC", "relative CpG methylation activity": 1.77}
{"sequence": "AGTCGATC", "relative CpG methylation activity": 1.7}
{"sequence": "TATCGGAA", "relative CpG methylation activity": 0.708}
{"sequence": "GCACGAGC", "relative CpG methylation activity": 1.79}
{"sequence": "GTCCGGGC", "relative CpG methylation activity": 1.53}
{"sequence": "AACCGTCC", "relative CpG methylation activity": 0.606}
{"sequence": "TTACGTAT", "relative CpG methylation activity": 1.19}
{"sequence": "CAGCGGTG", "relative CpG methylation activity": 0.603}
{"sequence": "ACTCGGCT", "relative CpG methylation activity": 1.95}
{"sequence": "TCACGAGT", "relative CpG methylation activity": 1.49}
{"sequence": "CATCGTCC", "relative CpG methylation activity": 0.944}
{"sequence": "ATACGGGT", "relative CpG methylation activity": 1.73}
{"sequence": "TTACGGGT", "relative CpG methylation activity": 1.83}
{"sequence": "GTACGGCT", "relative CpG methylation activity": 1.56}
{"sequence": "TTCCGAAC", "relative CpG methylation activity": 1.89}
{"sequence": "TCCCGAGC", "relative CpG methylation activity": 2.01}
{"sequence": "TTACGGGG", "relative CpG methylation activity": 2}
{"sequence": "CAACGATC", "relative CpG methylation activity": 1.94}
{"sequence": "CTCCGGTC", "relative CpG methylation activity": 1.8}
{"sequence": "CGACGGGG", "relative CpG methylation activity": 0.808}
{"sequence": "ACACGGCT", "relative CpG methylation activity": 1.89}
{"sequence": "AGTCGTGG", "relative CpG methylation activity": 0.341}
{"sequence": "CTACGATG", "relative CpG methylation activity": 1.83}
{"sequence": "CTACGCTC", "relative CpG methylation activity": 1.91}
{"sequence": "ACACGATC", "relative CpG methylation activity": 1.75}
{"sequence": "AGTCGGCT", "relative CpG methylation activity": 1.79}
{"sequence": "CCACGGGA", "relative CpG methylation activity": 1.42}
{"sequence": "TATCGAGG", "relative CpG methylation activity": 1.5}
{"sequence": "TCACGGCA", "relative CpG methylation activity": 1.82}
{"sequence": "CACCGTAT", "relative CpG methylation activity": 0.274}
{"sequence": "CACCGGGT", "relative CpG methylation activity": 1.06}
{"sequence": "CCTCGCCA", "relative CpG methylation activity": 1.05}
{"sequence": "TAGCGGTC", "relative CpG methylation activity": 1.12}
{"sequence": "GTCCGATC", "relative CpG methylation activity": 1.77}
{"sequence": "GTACGGCA", "relative CpG methylation activity": 1.9}
{"sequence": "TTACGGAA", "relative CpG methylation activity": 1.64}
{"sequence": "CCTCGGCC", "relative CpG methylation activity": 1.66}
{"sequence": "GTACGCCT", "relative CpG methylation activity": 1.73}
{"sequence": "TTTCGGCC", "relative CpG methylation activity": 1.65}
{"sequence": "CTACGCCA", "relative CpG methylation activity": 1.78}
{"sequence": "GTACGAGT", "relative CpG methylation activity": 1.48}
{"sequence": "ACCCGGCT", "relative CpG methylation activity": 1.67}
{"sequence": "TCACGGCT", "relative CpG methylation activity": 1.83}
{"sequence": "ATGCGGAC", "relative CpG methylation activity": 0.76}
{"sequence": "TTACGGGA", "relative CpG methylation activity": 1.92}
{"sequence": "CCCCGAGG", "relative CpG methylation activity": 1.5}
{"sequence": "TCCCGCCG", "relative CpG methylation activity": 0.883}
{"sequence": "AGTCGGCC", "relative CpG methylation activity": 1.69}
{"sequence": "ATTCGAAC", "relative CpG methylation activity": 1.69}
{"sequence": "CTACGATA", "relative CpG methylation activity": 1.97}
{"sequence": "TGACGGCG", "relative CpG methylation activity": 1.63}
{"sequence": "TATCGGCG", "relative CpG methylation activity": 1.79}
{"sequence": "CTCCGCGT", "relative CpG methylation activity": 0.717}
{"sequence": "TTACGATC", "relative CpG methylation activity": 2.01}
